Data taken from PubChem BioAssay AID1159580 (chemical genetic matrix, 2015).
Several values for one entry are separate records, joined by “and”; a condition that tells them apart may be missing. Equal entries are not always repeated. Hit rate of the full screen: of about 5,500 compounds, about 2,000 (36%) were called active. Not shown: some 18% with an inconclusive outcome. The list shows a part of the results. Unmarked numbers belong to inactive results. Rule as the data show it: active = normalized growth mostly below about 0.91 (no sharp cut-off); inconclusive = no clear call, values can overlap the other calls; inactive = mostly above about 0.92.

Assay: chemical genetic growth profiling, strain panel (AID 1159580);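 also: tested at 20 µM; growth read once vehicle control cultures reached saturation at 30 °C; 1 = growth at the plate median or of vehicle wells; lower values mean less growth of the strain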
Details: growth OD

Question: What does the source list for O=C(O/N=C1/CCCc2[nH]c3ccccc3c21)c1ccc(Cl)cc1Cl?
Answer: normalized growth (S. cerevisiae deletion strains, locus YAL013W, strain DEP1, hits give low values): 0.906 (active); normalized growth (S. cerevisiae deletion strains, locus YAR019C, strain CDC15, hits give low values): 0.982; normalized growth (S. cerevisiae deletion strains, locus YBL105C, strain PKC1, hits give low values): 0.984; normalized growth (S. cerevisiae deletion strains, locus YBR135W, strain CKS1, hits give low values): 0.974; normalized growth (S. cerevisiae deletion strains, locus YBR136W, strain MEC1, hits give low values): 0.975; normalized growth (S. cerevisiae deletion strains, locus YBR160W, strain CDC28, hits give low values): 0.98; normalized growth (S. cerevisiae deletion strains, locus YBR229C, strain ROT2, hits give low values): 0.97; normalized growth (S. cerevisiae deletion strains, locus YCL061C, strain MRC1, hits give low values): 0.923; normalized growth (S. cerevisiae deletion strains, locus YDL017W, strain CDC7, hits give low values): 0.974; normalized growth (S. cerevisiae deletion strains, locus YDL028C, strain MPS1, hits give low values): 0.972; normalized growth (S. cerevisiae deletion strains, locus YDL101C, strain DUN1, hits give low values): 0.989 and 1; normalized growth (S. cerevisiae deletion strains, locus YDL108W, strain KIN28, hits give low values): 0.972; normalized growth (S. cerevisiae deletion strains, locus YDL132W, strain cdc53, hits give low values): 0.976; normalized growth (S. cerevisiae deletion strains, locus YDL134C, strain PPH21, hits give low values): 0.968; normalized growth (S. cerevisiae deletion strains, locus YDL214C, strain PRR2, hits give low values): 0.917; normalized growth (S. cerevisiae deletion strains, locus YDR052C, strain DBF4, hits give low values): 0.985; normalized growth (S. cerevisiae deletion strains, locus YDR054C, strain cdc34, hits give low values): 0.984; normalized growth (S. cerevisiae deletion strains, locus YDR150W, strain NUM1, hits give low values): 0.943; normalized growth (S. cerevisiae deletion strains, locus YDR226W, strain ADK1, hits give low values): 0.96; normalized growth (S. cerevisiae deletion strains, locus YDR477W, strain SNF1, hits give low values): 0.91; normalized growth (S. cerevisiae deletion strains, locus YEL061C, strain CIN8, hits give low values): 0.917; normalized growth (S. cerevisiae deletion strains, locus YER123W, strain YCK3, hits give low values): 0.917; normalized growth (S. cerevisiae deletion strains, locus YER133W, strain GLC7, hits give low values): 0.91; normalized growth (S. cerevisiae deletion strains, locus YFL009W, strain cdc4, hits give low values): 0.971; normalized growth (S. cerevisiae deletion strains, locus YFL029C, strain CAK1, hits give low values): 0.98; normalized growth (S. cerevisiae deletion strains, locus YFR003C, strain YPI1, hits give low values): 0.973; normalized growth (S. cerevisiae deletion strains, locus YFR019W, strain FAB1, hits give low values): 0.95; normalized growth (S. cerevisiae deletion strains, locus YFR028C, strain CDC14, hits give low values): 0.977; normalized growth (S. cerevisiae deletion strains, locus YGR040W, strain KSS1, hits give low values): 0.908; normalized growth (S. cerevisiae deletion strains, locus YGR052W, strain FMP48, hits give low values): 0.897; normalized growth (S. cerevisiae deletion strains, locus YGR078C, strain PAC10, hits give low values): 0.962; normalized growth (S. cerevisiae deletion strains, locus YGR092W, strain DBF2, hits give low values): 0.982; normalized growth (S. cerevisiae deletion strains, locus YGR229C, strain SMI1, hits give low values): 0.993; normalized growth (S. cerevisiae deletion strains, locus YHR030C, strain SLT2, hits give low values): 0.426 (active) and 0.762 (active); normalized growth (S. cerevisiae deletion strains, locus YHR079C, strain IRE1, hits give low values): 0.988; normalized growth (S. cerevisiae deletion strains, locus YHR082C, strain KSP1, hits give low values): 0.943; normalized growth (S. cerevisiae deletion strains, locus YHR087W, strain rtc3, hits give low values): 0.982; normalized growth (S. cerevisiae deletion strains, locus YHR205W, strain SCH9, hits give low values): 0.961; normalized growth (S. cerevisiae deletion strains, locus YIL147C, strain SLN1, hits give low values): 0.976; normalized growth (S. cerevisiae deletion strains, locus YJL095W, strain BCK1, hits give low values): 0.935; normalized growth (S. cerevisiae deletion strains, locus YJL128C, strain PBS2, hits give low values): 0.921; normalized growth (S. cerevisiae deletion strains, locus YJL157C, strain FAR1, hits give low values): 0.906; normalized growth (S. cerevisiae deletion strains, locus YJR016C, strain ILV3, hits give low values): 0.964; normalized growth (S. cerevisiae deletion strains, locus YJR043C, strain POL32, hits give low values): 0.941; normalized growth (S. cerevisiae deletion strains, locus YJR066W, strain TOR1 (second series), hits give low values): 0.876; normalized growth (S. cerevisiae deletion strains, locus YJR066W, strain TOR1, hits give low values): 0.987; normalized growth (S. cerevisiae deletion strains, locus YJR075W, strain HOC1, hits give low values): 0.895; normalized growth (S. cerevisiae deletion strains, locus YKL048C, strain ELM1, hits give low values): 0.963; normalized growth (S. cerevisiae deletion strains, locus YKL067W, strain YNK1, hits give low values): 0.946; normalized growth (S. cerevisiae deletion strains, locus YKL101W, strain HSL1, hits give low values): 0.935; normalized growth (S. cerevisiae deletion strains, locus YKL190W, strain CNB1, hits give low values): 0.807 (active); normalized growth (S. cerevisiae deletion strains, locus YKL193C, strain SDS22, hits give low values): 0.969; normalized growth (S. cerevisiae deletion strains, locus YKL203C, strain TOR2, hits give low values): 0.958; normalized growth (S. cerevisiae deletion strains, locus YLR039C, strain RIC1, hits give low values): 0.708 (active); normalized growth (S. cerevisiae deletion strains, locus YLR058C, strain SHM2 (second series), hits give low values): 0.971; normalized growth (S. cerevisiae deletion strains, locus YLR085C, strain ARP6, hits give low values): 0.55 (active); normalized growth (S. cerevisiae deletion strains, locus YLR113W, strain HOG1, hits give low values): 0.806 (active); normalized growth (S. cerevisiae deletion strains, locus YLR133W, strain CKI1, hits give low values): 0.926; normalized growth (S. cerevisiae deletion strains, locus YLR262C, strain YPT6, hits give low values): 0.776 (active); normalized growth (S. cerevisiae deletion strains, locus YLR403W, strain SFP1, hits give low values): 0.931; normalized growth (S. cerevisiae deletion strains, locus YML070W, strain DAK1, hits give low values): 0.914; normalized growth (S. cerevisiae deletion strains, locus YML094W, strain GIM5, hits give low values): 0.822 (active); normalized growth (S. cerevisiae deletion strains, locus YMR001C, strain CDC5, hits give low values): 0.977; normalized growth (S. cerevisiae deletion strains, locus YMR205C, strain PFK2 (second series), hits give low values): 0.935; normalized growth (S. cerevisiae deletion strains, locus YMR219W, strain ESC1, hits give low values): 1.01; normalized growth (S. cerevisiae deletion strains, locus YMR263W, strain SAP30, hits give low values): 0.893 (active); normalized growth (S. cerevisiae deletion strains, locus YMR277W, strain FCP1, hits give low values): 0.969; normalized growth (S. cerevisiae deletion strains, locus YMR307W, strain GAS1, hits give low values): 0.461 (active); normalized growth (S. cerevisiae deletion strains, locus YNL006W, strain LST8, hits give low values): 0.983; normalized growth (S. cerevisiae deletion strains, locus YNL020C, strain ARK1, hits give low values): 0.921; normalized growth (S. cerevisiae deletion strains, locus YNL128W, strain TEP1, hits give low values): 0.972; normalized growth (S. cerevisiae deletion strains, locus YNL153C, strain GIM3, hits give low values): 0.971; normalized growth (S. cerevisiae deletion strains, locus YNL161W, strain CBK1, hits give low values): 0.971; normalized growth (S. cerevisiae deletion strains, locus YNL183C, strain NPR1, hits give low values): 1; normalized growth (S. cerevisiae deletion strains, locus YNL207W, strain RIO2, hits give low values): 0.976; normalized growth (S. cerevisiae deletion strains, locus YNL222W, strain SSU72, hits give low values): 0.97; normalized growth (S. cerevisiae deletion strains, locus YNL298W, strain CLA4 (second series), hits give low values): 0.796 (active); normalized growth (S. cerevisiae deletion strains, locus YNL307C, strain MCK1 (second series), hits give low values): 0.937; normalized growth (S. cerevisiae deletion strains, locus YNL322C, strain KRE1, hits give low values): 0.993; normalized growth (S. cerevisiae deletion strains, locus YNR030W, strain Alg12, hits give low values): 0.754 (active); normalized growth (S. cerevisiae deletion strains, locus YOL078W, strain AVO1, hits give low values): 0.971; normalized growth (S. cerevisiae deletion strains, locus YOL136C, strain PFK27, hits give low values): 0.917; normalized growth (S. cerevisiae deletion strains, locus YOR061W, strain CKA2, hits give low values): 0.935; normalized growth (S. cerevisiae deletion strains, locus YOR119C, strain RIO1, hits give low values): 0.97; normalized growth (S. cerevisiae deletion strains, locus YOR231W, strain MKK1, hits give low values): 0.939; normalized growth (S. cerevisiae deletion strains, locus YOR329C, strain SCD5, hits give low values): 0.972; normalized growth (S. cerevisiae deletion strains, locus YPL031C, strain PHO85, hits give low values): 0.9; normalized growth (S. cerevisiae deletion strains, locus YPL055C, strain LGE1, hits give low values): 0.733 (active); normalized growth (S. cerevisiae deletion strains, locus YPL153C, strain RAD53, hits give low values): 0.918; normalized growth (S. cerevisiae deletion strains, locus YPL204W, strain HRR25, hits give low values): 0.912; normalized growth (S. cerevisiae deletion strains, locus YPL209C, strain IPL1, hits give low values): 0.977; normalized growth (S. cerevisiae deletion strains, locus YPL241C, strain CIN2, hits give low values): 0.843 (active); normalized growth (S. cerevisiae deletion strains, locus YPL256C, strain CLN2, hits give low values): 0.882; normalized growth (S. cerevisiae deletion strains, locus YPR025C, strain CCL1, hits give low values): 0.979; normalized growth (S. cerevisiae deletion strains, locus YPR106W, strain ISR1, hits give low values): 0.979; normalized growth (S. cerevisiae deletion strains, locus YPR111W, strain DBF20, hits give low values): 0.972; normalized growth (S. cerevisiae deletion strains, locus YPR135W, strain CTF4, hits give low values): 0.681; normalized growth (S. cerevisiae deletion strains, strain NNK1, hits give low values): 0.975; normalized growth (S. cerevisiae deletion strains, strain TSCII, hits give low values): 0.972; normalized growth (S. cerevisiae strains, strain wild type, hits give low values): 0.874 (active)
